Screens: PubChem BioAssay, several laboratories
AHR activator = activates the human aryl hydrocarbon receptor. AHR-responsive luciferase reporter cells, luminescence. activation, % at 5 µM. P35869. hit rate 2.5% among 320,000; in the data active means activation above about 47%;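 further: 0% = vehicle wells and 100% = reference agonist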
Target sequence (P35869 whole entry, looked up): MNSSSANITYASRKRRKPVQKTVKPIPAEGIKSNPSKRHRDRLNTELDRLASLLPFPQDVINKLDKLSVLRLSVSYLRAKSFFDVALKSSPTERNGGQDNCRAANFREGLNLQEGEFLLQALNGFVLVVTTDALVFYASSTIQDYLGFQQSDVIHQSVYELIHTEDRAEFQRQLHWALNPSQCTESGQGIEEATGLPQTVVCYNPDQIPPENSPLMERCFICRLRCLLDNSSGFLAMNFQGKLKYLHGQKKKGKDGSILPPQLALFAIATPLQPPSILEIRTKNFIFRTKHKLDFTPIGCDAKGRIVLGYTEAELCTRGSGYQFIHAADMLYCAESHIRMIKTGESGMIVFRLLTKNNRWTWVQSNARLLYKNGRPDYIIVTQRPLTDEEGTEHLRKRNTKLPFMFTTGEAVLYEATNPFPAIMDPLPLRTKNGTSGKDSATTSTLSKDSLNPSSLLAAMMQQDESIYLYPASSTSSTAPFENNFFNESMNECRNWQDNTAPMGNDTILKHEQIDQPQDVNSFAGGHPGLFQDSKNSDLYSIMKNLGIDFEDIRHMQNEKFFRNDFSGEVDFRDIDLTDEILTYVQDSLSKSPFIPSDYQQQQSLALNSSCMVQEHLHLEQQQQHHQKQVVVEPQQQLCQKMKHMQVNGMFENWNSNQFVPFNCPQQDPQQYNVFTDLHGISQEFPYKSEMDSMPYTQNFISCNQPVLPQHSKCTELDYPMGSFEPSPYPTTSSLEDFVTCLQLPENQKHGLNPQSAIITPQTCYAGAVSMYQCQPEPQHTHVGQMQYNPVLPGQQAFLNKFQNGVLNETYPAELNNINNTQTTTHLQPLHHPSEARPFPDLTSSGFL
HSF1 inhib = HSF1 inhibition; NIH3T3-HGL HSE-luciferase, MG132-induced, luminescence 8 h; hits give low values; activity change, negative = inhibition, % at 7.5 µM (by protocol); hit rate 0.77% among 300,000;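 active means more than half of replicate wells show activity change below -50%, luminescence cut by over half; inconclusive means some wells, but at most half, below -50%; inactive means no replicate well below -50%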;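 further: luciferase reports HSF-1 transcriptional activity via heat shock element; 0% = median of DMSO wells and -100% = zero luminescence signal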
NR0B1 inh = NR0B1 (DAX1) inhibition; P51843; HEK293 Gal4-DAX1 luciferase reporter, luminescence; inhibition, % at 6.75 µM; hit rate 0.99% among 340,000; AID 504766;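 active means inhibition above the mean over all tested compounds plus 3 SD, cut at about 4.2% in these data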;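 further: 0% = DAX1-transfected cells with DMSO and 100% = empty-vector control cells with DMSO; inhibition shows as a rise in luminescence from relieved DAX1 repression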
FXN GAA850 act = increases GAA850 frataxin promoter reporter activity. HEK293 lucGAA850 FXN promoter luciferase reporter, 24 h; percent of 10 µM SAHA response. activation, % at 6 µM. hit rate 0.56% among 360,000. AID 540364;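 active means activation above the average of all compounds screened plus 3 SD, cutoff fixed separately per campaign, cut at about 7.5% in these data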;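 further: 0% = DMSO wells and 100% = 10 µM SAHA wells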
HSF1 activator = increases HSF-1 driven luciferase reporter signal; NIH3T3-HGL HSF-1 luciferase reporter, MG132, 8 h; 100% = twice DMSO control signal; activation, % at 9 µM; hit rate 1.7% among 300,000; AID 504408;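 active means mean replicate activation of at least 50% with a set share of replicates each reaching 50%; inconclusive means only one of those two conditions met; inactive means mean below 50% and too few replicates reaching it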;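 further: 0% = median of the neutral control wells and 100% = twice that signal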
An asterisk follows results filed as active; ? = inconclusive; · = no result given. Compounds with a hit are over-represented: about 5.4% of the library has one in this group of screens.

SMILES	AHR activator	HSF1 inhib	NR0B1 inh	FXN GAA850 act	HSF1 activator
COc1ccc(-c2nnsc2N2C(=O)c3ccccc3C2=O)cc1	1	-3	·	1	-1
COC(=O)c1c(C)[nH]c(C(=O)/C=C/c2ccc(C)cc2)c1C	-9	4	-5	-1	16
O=C(O)c1ccc(COc2ccccc2/C=C2\NC(=O)N(Cc3ccccc3F)C2=O)cc1	-1	-7	0	3	-2
COc1ccc(CNC(=O)CN(Cc2ccccc2F)C(=O)c2csnn2)cc1	2	11	0	3	44
CC(C)=C1C2CCC1C1C(=O)N(c3nc(-c4ccccc4)c(C)s3)C(=O)C21 (stereo not given)	18	20	2	1	74*
Clc1nc(-c2ccccc2)cc(-c2ccc(Br)cc2)n1	69*	6	0	1	10
c1ccc(-n2ncc3c(NCc4cccs4)ncnc32)cc1	-3	42	1	4	66*
N=c1n(CC(=O)c2ccc(Br)s2)c2ccccc2n1Cc1ccccc1	71*	16	-1	-2	26
COc1cc(/C=C(\C#N)C(=O)Nc2cccc(C(=O)O)c2)ccc1OCc1ccc(Cl)cc1	2	75	3	4	113*
CC(C)OC(=O)Cn1c(=O)oc2ccccc21	0	-52*	1	-1	-62
O=C1CCc2cc(S(=O)(=O)NC(Cc3ccccc3)C(=O)NCCC3=CCCCC3)ccc2N1 (stereo not given)	-1	-1	4.3*	0	8
CCCc1nnc2n1N=C(c1ccc(C)cc1)CS2	8	7	0	3	41
Cn1c(=N)n(CC(=O)c2cccs2)c2ccccc21	49*	7	4	7	12
O=C(O)c1ccccc1/C=N/Nc1ccc(S(=O)(=O)N2CCOCC2)cc1[N+](=O)[O-]	-1	-8	1	-2	0
COc1ccc(Cn2c(-c3ccc(Br)cc3)c[n+]3ccccc23)cc1	14	34	0	2	62*
N#Cc1c2c(c(NCc3ccco3)n3c1nc1ccccc13)CCC2	13	·	-1	-3	·
CCCCC(=O)N(C)c1c(C)nc2ccc(C(=O)N3CCNC(=O)C3)cn12	·	·	·	1	·
CC(C)CCNC(=O)C1CCCN1C(=O)NC1CCCCC1 (stereo not given)	1	-72*	1	-3	-76
NC(=O)c1ccccc1NC(=O)COc1ccc(Cl)cc1	1	19	1	2	21
CCOc1ccc(S(=O)(=O)N(CC)CC)cc1N	2	1	0	2	6
COc1ccc(C2=CSC3=NCCN23)cc1Br	4	-3	·	-3	3
O=C(NC(=S)Nc1ncc(Br)cc1Br)c1ccccc1	23	36	1	4	76*
c1ccc(-c2nc3ccccc3s2)nc1	30	31	4.3*	3	58*
Cc1nc2c(-c3ccccc3)cnn2c(N)c1-c1ccccc1	·	-87*	-2	-11	-89
O=C(Nc1ccn(Cc2ccc(Cl)cc2)n1)c1ccccc1	7	33	1	5	45
SMILES	AHR activator	HSF1 inhib	NR0B1 inh	FXN GAA850 act	HSF1 activator
COc1ccc(Nc2ncnc3sc(-c4ccccc4)cc23)cc1	35	-71*	-1	0	-78
COc1cc(OC)cc(C(=O)N2CCN(S(C)(=O)=O)CC2)c1	-1	-82*	3	-4	-85
CCOC(=O)c1c(CSc2ccccc2)n(C)c2ccc(O)c(CN3CCOCC3)c12	12	70	-1	-1	70*
CCn1cc(C(=O)NCCCOC)c(=O)c2cc(S(=O)(=O)N3CCCC3)ccc21	2	2	1	-2	-2
COc1ccc(/C=C/C(=O)OCC(=O)NC2CC2)c(OC)c1	1	·	0	1	·
Cc1ccc(-c2nc3cnccn3c2Nc2ccc3c(c2)OCO3)o1	53*	3	0	3	19
O=c1[nH]c2cc3c(cc2cc1CN(Cc1nnnn1CC1CCCO1)C1CCCC1)OCO3 (stereo not given)	30	-4	0	3	-3
O=C(C[C@@H]1C/C=C/CC[C@@H](Cc2ccc(F)cc2)C(=O)OC[C@H](Cc2ccccc2)NC1=O)N[C@H](CO)Cc1ccccc1	-1	·	-1	-5	·
Cc1cc(C(=O)Nc2sc(C)c(C)c2C#N)c(C)o1	76*	16	-1	0	44
Cc1cc(Cl)ccc1OCC(=O)NN1C(=O)C2C3C=CC(C3)C2C1=O (stereo not given)	0	-5	1	1	-12
CC(C)(O)C#Cc1ccc(C(=O)N2CCN(c3ccc(Cl)cc3)CC2)cc1	1	6	1	2	-1
O=C(Cn1cc(C(=O)c2ccco2)c2ccccc21)NC1CCCCC1	2	-87*	-1	1	-90
CCCCCc1ccc(-c2ccc(OC)cc2)nc1	-5	15	1	6	38
CSc1nc2sc3c(c2c(=O)n1C)CCC(C)C3 (stereo not given)	56*	3	2	2	30
CCCCN1C(=O)C(CC(=O)NCCc2ccccn2)CC(C(=O)N2CCOCC2)=C1C (stereo not given)	·	·	0	-1	·
COc1ccc(-c2cc(C(=O)NCC(c3ccco3)N(C)C)c3ccccc3n2)cc1OC (stereo not given)	7	-1	-1	-1	1
O=C(CSc1nc2[nH]ncc2c(=O)[nH]1)NCCc1ccccc1	78*	2	1	1	4
CC(C)OC(=O)Nc1ccc(Oc2c(F)c(F)c(F)c(F)c2F)cc1	-3	-4	2	1	-12
CS(=O)(=O)N(CC(=O)Nc1ccc(S(=O)(=O)N2CCOCC2)cc1)c1cccc(F)c1	1	-2	-2	2	10
O=[N+]([O-])c1cc([N+](=O)[O-])c(N2CCCCCC2)cc1NCCO	2	-7	0	1	-15
COc1ccc(C(=O)Nc2ccc(N3CCN(C)CC3)cc2)cc1	6	2	2	6	22
O=C(OCc1cncs1)c1ccccc1	1	-5	-1	0	-5
c1nc(NCc2ccc3c(c2)OCO3)c2cc(-c3ccc4c(c3)OCCO4)ccc2n1	16	·	-2	1	·
C(=C\c1ccccc1)/CSc1ccccn1	-4	104	4.4*	2	130*
CCc1cc(=O)oc2c(CNCc3ccccc3F)c(O)c(Cl)cc12	2	13	0	1	64*
Cc1ccc(S(=O)(=O)NCCc2nnc3ccc(SCC(=O)Nc4nc5ccccc5s4)nn23)cc1	4	3	·	·	6
O=C(Cn1c(=O)c2cccn2c2ccccc21)Nc1cc(F)ccc1F	6	-57*	0	2	-67
